Results filed as inconclusive are left out. Calls of active or inactive are those of the source. The call rests on the fitted dose curve; in most records, active means well fitted curve in the direction sought with a large enough effect; inconclusive means small, poorly fitted or top-dose-only effect, or another doubt; inactive means no such curve, though single readings can be large; an effect the other way counts as inactive or inconclusive.
What was measured:
[1] = system: CRL-7250; assay: Cytotoxic Profiling of Annotated Libraries Using Quantitative High-Throughput Screening (AID 1296008); conditions: Five cell lines viability, CellTiter-Glo ATP luminescence, 48-72 h; max response: stronger effect = lower value; further: nearly all actives have a fitted effect of over 60% in size; on max response: on the % scale 0 is the no-effect control and ±100 the full control effect
In short: (§1)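 Cells exposed to compounds for 48 or 72 hr at 37 degrees Celsius. Viability read as ATP-coupled luminescence with CellTiter-Glo after 10 min at room temperature.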

[2] = system: HEK293; assay: as above; conditions: Five cell lines viability, CellTiter-Glo ATP luminescence, 48-72 h; max response: stronger effect = lower value
In short: as §1

[3] = system: HaCat; assay: as above; conditions: Five cell lines viability, CellTiter-Glo ATP luminescence, 48-72 h; max response: stronger effect = lower value
In short: as §1

[4] = system: KB-3-1; assay: as above; conditions: Five cell lines viability, CellTiter-Glo ATP luminescence, 48-72 h; max response: stronger effect = lower value
In short: as §1

[5] = system: NIH3T3; assay: as above; conditions: Five cell lines viability, CellTiter-Glo ATP luminescence, 48-72 h; max response: stronger effect = lower value
In short: as §1

[6] = system: HACAT; assay: qHTS assay to identify novel small-molecules to repurpose for Merkel cell carcinoma treatment (AID 1296009); conditions: MCC and control cell lines, CellTiter-Glo viability, 72 h; at 44.8 µM (top of the series) unless noted; further: nearly all actives have a fitted effect of over 60% in size
In short: (§2)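 Cells were treated for 72 hr at 37 degree celsius with compounds in 8- or 11-point dose response. Viability was read by CellTiter-Glo luminescence, normalized to no-cell (cytotoxicity) and DMSO controls.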

[7] = system: NIH3T3; assay: as above; conditions: MCC and control cell lines, CellTiter-Glo viability, 72 h; at 44.8 µM (top of the series) unless noted
In short: as §2

[8] = system: C33A; assay: Primary qHTS to identify gynecologic anti-cancer compounds using libraries of approved drugs and bioactive compounds (AID 1345084); conditions: Gynecologic cancer cell panel viability, ATPlite luminescence, 48 h; series mostly up to 57.5 µM; further: on the % scale 0 is the no-effect control and ±100 the full control effect; nearly all actives have a fitted effect of over 55% in size
In short: (§3)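 Five-point cytotoxicity, 48 h drug exposure at 37 C, 5% CO2, on cells seeded 16 h beforehand. ATP content read by ATPlite luminescence.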

[9] = system: CAOV3; assay: as above; conditions: Gynecologic cancer cell panel viability, ATPlite luminescence, 48 h; series mostly up to 57.5 µM
In short: as §3

[10] = system: CASKI; assay: as above; conditions: Gynecologic cancer cell panel viability, ATPlite luminescence, 48 h; series mostly up to 57.5 µM
In short: as §3

[11] = system: Es-2; assay: as above; conditions: Gynecologic cancer cell panel viability, ATPlite luminescence, 48 h; series mostly up to 57.5 µM
In short: as §3

[12] = system: HeLa; assay: as above; conditions: Gynecologic cancer cell panel viability, ATPlite luminescence, 48 h; series mostly up to 57.5 µM
In short: as §3

[13] = system: Hek293T; assay: as above; conditions: Gynecologic cancer cell panel viability, ATPlite luminescence, 48 h, control line for the selectivity index; series mostly up to 57.5 µM
In short: as §3

[14] = system: JEG-3; assay: as above; conditions: Gynecologic cancer cell panel viability, ATPlite luminescence, 48 h; series mostly up to 57.5 µM
In short: as §3

CC1(O)CC(O)C2C(C(=O)O)=COC(OC3OC(CO)C(O)C(O)C3OC(=O)/C=C/c3ccc(O)cc3)C21 (configuration not stated)
inactive: max response [1] 2.15% | max response [2] 1.1% | outcome [3] | max response [4] 6.91% | outcome [5] | outcome [6] inactive [at 17.4 µM] | outcome [7] inactive [at 17.4 µM] | Potency [8] | Potency [9] | outcome [10] | Potency [11] | Potency [12] | Potency [13] | Potency [14]

O=C(/C=C/c1ccc(O)c(O)c1)OC[C@H]1O[C@@H](OC2CCCCC2O)[C@H](O)[C@@H](O)[C@@H]1O (some centres not stated)
inactive: outcome [1] | max response [2] -0.405% | outcome [3] | max response [4] 1.68% | outcome [5] | outcome [6] inactive [at 17.4 µM] | outcome [7] inactive [at 17.4 µM] | Potency [8] | Potency [9] | outcome [10] | Potency [11] | Potency [12] | Potency [13] | Potency [14]

OC[C@@]1(O)CO[C@H](OC[C@H]2O[C@@H](OC(CCCCc3ccc(O)cc3)CCc3ccc(O)cc3)[C@H](O)[C@@H](O)[C@@H]2O)[C@@H]1O (some centres not stated)
inactive: max response [1] -9.7% | max response [2] -4.6% | outcome [3] | max response [4] 9.32% | outcome [5] | outcome [6] inactive [at 17.4 µM] | outcome [7] inactive [at 17.4 µM] | Potency [8] | Potency [9] | outcome [10] | Potency [11] | Potency [12] | Potency [13] | Potency [14]

CC(C)C1NC(=O)C2CCCN2C1=O (configuration not stated)
inactive: outcome [1] | max response [2] 0.78% | outcome [3] | outcome [4] | outcome [5] | outcome [6] | outcome [7] | Potency [8] | Potency [9] | outcome [10] | Potency [11] | Potency [12] | Potency [13] | Potency [14]

O=C(O)CCc1ccc(NCc2cccc3c2CCCN3CCOc2ccccc2)cc1F
inactive: max response [1] 0.539% | max response [2] 0.703% | outcome [3] | max response [4] 2.13% | outcome [5] | outcome [6] | outcome [7] | Potency [8] | Potency [9] | outcome [10] | Potency [11] | Potency [12] | Potency [13] | Potency [14]

O=C(O)CC/C=C\C[C@H]1CO[C@@H](c2ccccc2Cl)O[C@H]1c1ccccc1O
inactive: max response [1] 3.51% | max response [2] -2.35% | outcome [3] | max response [4] 3.23% | outcome [5] | outcome [6] | outcome [7] | Potency [8] | Potency [9] | outcome [10] | Potency [11] | Potency [12] | Potency [13] | Potency [14]

CC(=O)OC1C(CO)OC(O[C@H]2[C@H](OC(=O)[C@]34CCC(C)(C)C[C@H]3C3=CCC5[C@@]6(C)CC[C@H](O[C@@H]7O[C@H](C(=O)O)[C@@H](O)[C@H](O[C@@H]8OC[C@@H](O)[C@H](O)[C@H]8O)[C@H]7O[C@@H]7O[C@H](CO)[C@H](O)[C@H](O)[C@H]7O)[C@@](C)(C=O)C6CC[C@@]5(C)[C@]3(C)C[C@H]4O)O[C@H](C)[C@H](OC3OC(C)C(OC4OCC(O)C(O)C4O)C(O)C3O)[C@@H]2O)C(O)C1O (some centres not stated)
inactive: max response [1] -0.582% | max response [2] -1.35% | outcome [3] | outcome [4] | outcome [5] | outcome [6] inactive [at 9.27 µM] | outcome [7] inactive [at 9.27 µM] | activity change, negative = cytotoxicity [8] 12.2% [at 6.55 µM] | activity change, negative = cytotoxicity [9] -15% [at 6.55 µM] | activity change, negative = cytotoxicity [10] 7.74% [at 6.55 µM] | activity change, negative = cytotoxicity [11] -0.286% [at 6.55 µM] | activity change, negative = cytotoxicity [12] -1.51% [at 6.55 µM] | activity change, negative = cytotoxicity [13] 1.03% [at 6.55 µM] | activity change, negative = cytotoxicity [14] 3.7% [at 6.55 µM]

CC1OC(OC2CCC3(C)C(CCC4(C)C3C=CC35OCC6(CCC(C)(C)CC63)CCC45C)C2(C)CO)C(OC2OC(CO)C(O)C(O)C2O)C(O)C1OC1OC(CO)C(O)C(O)C1O (configuration not stated)
inactive: max response [1] -0.103% | max response [2] -1.62% | outcome [3] | outcome [4] | outcome [5] | outcome [6] inactive [at 9.27 µM] | outcome [7] inactive [at 9.27 µM] | activity change, negative = cytotoxicity [8] 0.873% [at 11.6 µM] | activity change, negative = cytotoxicity [9] 14% [at 11.6 µM] | activity change, negative = cytotoxicity [10] 3.54% [at 11.6 µM] | activity change, negative = cytotoxicity [11] -0.667% [at 11.6 µM] | activity change, negative = cytotoxicity [12] 5.87% [at 11.6 µM] | activity change, negative = cytotoxicity [13] 6.69% [at 11.6 µM] | activity change, negative = cytotoxicity [14] 8.45% [at 11.6 µM]

— PubChem BioAssay (NCATS)
